Out of some 390,000 compounds screened, about 17,000 (4.4%) were called active. Inconclusive results (about 8%) are left out. For the sample, actives were picked, then their nearest neighbours and some compounds at random. Values without a mark were called inactive. The call rests on the fitted dose curve; in most records, active means well fitted inhibition curve with a large enough effect; inconclusive means small, poorly fitted or top-dose-only effect; inactive means no such curve, though single readings can be large or run the other way.
biological target: Lysine-specific demethylase 4A (Homo sapiens) (UniProt O75164); test: qHTS Assay for Inhibitors of JMJD2A-Tudor Domain; settings: AlphaScreen JMJD2A-Tudor / H3K4me3 peptide binding; series mostly up to 114 µM; activity change, negative = inhibition: at the top concentration; further: nearly all actives have a fitted effect of over 50% in size
Sequence (O75164 whole entry, looked up, the tested form may be a part): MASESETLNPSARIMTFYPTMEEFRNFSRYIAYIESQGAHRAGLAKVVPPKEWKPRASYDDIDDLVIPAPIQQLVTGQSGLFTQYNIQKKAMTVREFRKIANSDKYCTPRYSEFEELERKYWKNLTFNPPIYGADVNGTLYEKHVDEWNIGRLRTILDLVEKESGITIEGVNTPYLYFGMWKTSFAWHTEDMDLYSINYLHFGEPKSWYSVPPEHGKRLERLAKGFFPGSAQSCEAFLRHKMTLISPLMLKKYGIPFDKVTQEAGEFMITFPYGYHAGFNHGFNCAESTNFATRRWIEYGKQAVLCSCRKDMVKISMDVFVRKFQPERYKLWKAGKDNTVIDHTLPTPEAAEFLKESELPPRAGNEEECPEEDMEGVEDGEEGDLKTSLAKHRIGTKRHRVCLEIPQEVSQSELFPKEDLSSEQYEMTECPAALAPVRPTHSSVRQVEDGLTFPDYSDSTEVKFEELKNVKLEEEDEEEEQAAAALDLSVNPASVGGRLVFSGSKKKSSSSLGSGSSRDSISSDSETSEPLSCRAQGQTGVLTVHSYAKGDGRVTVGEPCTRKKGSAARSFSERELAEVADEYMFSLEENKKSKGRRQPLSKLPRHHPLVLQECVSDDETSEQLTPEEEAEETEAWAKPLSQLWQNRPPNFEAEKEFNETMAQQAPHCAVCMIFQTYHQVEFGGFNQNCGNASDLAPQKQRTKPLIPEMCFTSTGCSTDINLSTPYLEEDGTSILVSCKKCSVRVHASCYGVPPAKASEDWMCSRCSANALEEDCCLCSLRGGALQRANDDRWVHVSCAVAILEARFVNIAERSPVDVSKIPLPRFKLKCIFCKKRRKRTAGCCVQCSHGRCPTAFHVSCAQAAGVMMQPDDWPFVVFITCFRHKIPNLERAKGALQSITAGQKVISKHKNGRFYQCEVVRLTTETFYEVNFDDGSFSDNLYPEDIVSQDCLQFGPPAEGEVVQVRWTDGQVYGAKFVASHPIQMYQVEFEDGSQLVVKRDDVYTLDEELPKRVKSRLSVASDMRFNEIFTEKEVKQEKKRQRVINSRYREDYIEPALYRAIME
Text: JMJD2A is a jumonji-domain-containing lysine demethylase that uses Fe(II) together with 2-OG to effect oxidative demethylation of histones. Methylation is one of many […] modification that affect epigenetic transcription. […] It is proposed that the functions of JmjD2A binding to the histones, is to maintain marks after they are installed and to spread the modifications by […], establishing a self-propagating cycle for rapid methylation over a large area of chromatin. […] Thus, small molecule targeting of the JMJD2A-tudor domain interaction with its target methylhistone mark is expected to enable sophisticated experiments probing the fine regulatory pathways leading to selective demethylation of a given methyllysine locus based on the methylation state of adjacent histone marks. A quantitative high throughput AlphaScreen has been developed to identify small molecule inhibitors based on a protocol published by NCGC and SGC [4].
Although AlphaScreen has significant advantages with its utility in a variety of epigenetic target assays, the primary screening data provided in this deposition should be used with caution due to the prevalence of screening artifacts. The top compound concentration tested was high (>100uM) in this assay, which increases number of actives and potential artifacts. An AlphaScreen counterscreen is highly recommended to be run against any putative actives to eliminate non-specific artifacts. Alternatively, one can use other AlphaScreen assays in PubChem to filter out promiscuous hits.
[1] Lee, J. et al. Distinct binding modes specify the recognition of methylated histone H3K4 and H4K20 by JMJD2A-tudor. Nat Struct Mol Biol. 15(1); 109-11. 2008. PMID: 18084306
[2] Yasgar, et al. Compound Management for Quantitative High-Throughput Screening. JALA. 2008 Apr;13(2):79-89. PMID: 18496600
[3] Inglese, et al. Quantitative high-throughput screening: a titration-based approach that efficiently identifies biological activities in large chemical libraries. Proc Natl Acad Sci. 1;103(31):11473-8. 2006. PMID: 16864780
[4] Quinn et al. A homogeneous method for investigation of methyl-dependent protein-protein interactions in epigenetics. Nucleic Acids Res., 38(2):e11. 2010. PMID: […]
[5] Baell,Holloway. New substructure filters for removal of pan assay interference compounds (PAINS) from screening libraries and for their exclusion in bioassays. J Med Chem. 53(7):2719-40. 2010. PMID: 20131845
NIH Molecular Libraries Probe Production Network [MLPCN]
NIH Chemical Genomics Center [NCGC]
Structural Genomics Consortium (SGC)
To each well of a 1,536w plate, 2ul of JMJD2A-Tudor (final 100nM) and 1ul biotinylated histone peptide methylated at Lys4 [b-H3(1-18)K4me3] (final 50nM) were added in 1x PBS buffer, pH 7.4, containing 0.01% Tween-20, using a nanoliter dispenser. Formation of a protein-peptide complex proceeded at room temperature for 30 min. A Kalypsys pin-tool transferred 23nl of library compound solution in DMSO to each well. Following a 30 min incubation of the protein-peptide complex with compounds at room temperature, a mixture of 40 µg/mL each streptavidin-coated donor and nickel chelate acceptor AlphaScreen beads (final 10 µg/mL) was added in a 1ul dispense for a final volume of 4ul, followed by a brief centrifugation (1000 rpm, 1 min). Plates were incubated protected from the light for 20 min at room temperature. Microplates were then read on an EnVision multilabel plate reader using the 1,536 plate HTS AlphaScreen aperture (excitation time 80 ms, measurement time 240 ms).
On the % scale 0 is the no-effect control and ±100 the full control effect; potency means the concentration at half of the fitted maximal effect.

Structure (SMILES) | activity change, negative = inhibition | Potency
CCOC(=O)c1ccc(CN(Cc2ccccc2)S(=O)(=O)c2ccc(Cl)cc2)cc1 | 45% | –
CCOc1ccc(CNC(=O)C2CCN(c3nnc(-n4cccc4CNc4ccc(C)cc4)s3)CC2)cc1OC | 0.364% | –
CC(=O)Nc1ccc(NC(=O)c2cc3sccc3n2Cc2ccc(F)cc2)cc1 | -17.8% | –
CCN(CC)CCCN=Cc1c(O)n(-c2ccc(C)cc2)c(=O)c2ccccc12 | -18.3% | –
CCc1ccccc1NC(=O)N1CCC2(CC1)Oc1ccccc1C(=O)N2Cc1ccccc1F | -9.82% | –
Cc1cccc(NC(=O)c2nnn(CC(=O)Nc3ccc(C(C)C)cc3)c2N)c1C | 1.33% | –
O=C(C1CCN(Cc2ccc(Cl)cc2)CC1)N1CCN(Cc2ccc3c(c2)OCO3)CC1 | – | 2.51 µM (active)
O=C(Cn1cc(SCc2cccc(Cl)c2)c2ccccc21)N1CCCCC1 | 8.06% | –
Cc1cc(NC(=O)C(C)SCC(=O)Nc2ccccc2N2CCCCC2)no1 (stereo unspecified) | -23.4% | –
Cc1ccccc1-c1n[nH]c(=S)n1C | – | 7.08 µM (active)
CSCCC(NC(=O)c1ccc(=O)n(C)n1)c1nc2ccccc2[nH]1 (stereo unspecified) | – | 89.1 µM (active)
Cc1ccc(-c2nn3c(=O)cc(CN4CCN(S(=O)(=O)c5ccc(Cl)cc5)CC4)nc3s2)cc1 | -0.325% | –
CCOC(=O)N1CCc2c(sc3c2c(=O)n(-c2ccc(CC)cc2)c(=O)n3C)C1 | -3.31% | –
CN(C(=O)CN1C(=O)/C(=C/c2ccc(Cl)cc2)SC1=S)C1CCS(=O)(=O)C1 (stereo unspecified) | -0.694% | –
Cc1ccccc1CCNC(=O)C1CCN(c2nc3ccccc3nc2C(F)(F)F)CC1 | -6.17% | –
CNC(=S)Nc1ccc([N+](=O)[O-])cc1 | -16.7% | –
O=C(CCCOc1ccccc1)NCc1ccco1 | -7.14% | –
CC(C)c1ccc(NC(=O)C2CCN(c3nc(-c4ccc(C(C)C)cc4)no3)CC2)cc1 | -15.6% | –
FC(F)(F)c1ccc(-n2cn[nH]c2=S)cc1 | – | 8.91 µM (active)
O=S(=O)(c1ccc(Br)cc1)c1nnn2c1nc(NC1CCCCCC1)c1sccc12 | -9.52% | –
Cc1ccccc1CS(=O)(=O)CC1Nc2ccc(C(=O)NCc3ccc(Cl)cc3)cc2NC1=O (stereo unspecified) | -0.647% | –
CCOC(=O)C1CCN(Cc2nnc(-c3cccc(Br)c3)o2)CC1 | 1.67% | –
Oc1c(C(c2ccccn2)N2CCOCC2)ccc2cccnc12 (stereo unspecified) | – | 17.8 µM (active)
COC(=O)c1cc(NC(=O)CN2CCN(C(C)=O)CC2)cc(C(=O)OC)c1 | -0.37% [at 57.1 µM] | –
O=[S+]([O-])(c1ccc2c(c1)OCCO2)N1CCN([S+](=O)([O-])c2c(Cl)cc(Cl)cc2Br)CC1 | -18.5% | –
COc1ccc(Cl)cc1NC(=O)Cn1c(=O)c2ccccc2n2nncc12 | -26.8% | –

Structure (SMILES) | activity change, negative = inhibition | Potency
Cc1cccc(N2CCN(C(=O)c3ccc(Nc4nc5ccccc5n5nnnc45)cc3)CC2)c1C | -9.59% | –
COCCCNC(=O)[C@H]1N2C(=O)c3ccccc3C2SC1(C)C (stereo partly specified) | – | 22.4 µM (active)
CN(CC(=O)Nc1cccc(C(F)(F)F)c1)S(=O)(=O)c1cccs1 | 0.683% | –
COc1ccc(/C(O)=C2\C(=O)C(=O)N(Cc3ccco3)C2c2ccc(OC)cc2OC)cc1 (stereo unspecified) | – | 20 µM (active)
COc1ccc(Cl)cc1C(=O)Nc1ccc(N(C)C(C)=O)cc1 | -14.2% | –
COc1ccccc1C(=O)Nc1c(C(=O)N(C)Cc2ccccc2)sc2nc(C)c(Cl)c(C)c12 | -16.8% | –
O=C(CN1C(=O)C2C3C=CC(C3)C2C1=O)NCCc1ccccc1Cl (stereo unspecified) | -6.94% | –
COc1ccc(CN2CCN(C(=O)CCC(=O)Nc3nnc(C(C)C)s3)CC2)cc1F | -11.5% | –
Cc1c(C)n(Cc2ccc(Cl)cc2)c2ccc(C(=O)NCCCN3CCOCC3)cc12 | – | 89.1 µM (active)
COc1ccc(C/C(C)=N/NC(=O)c2ccncc2)cc1 | – | 10 µM (active)
Cc1ccc2nc(NC(=O)c3nc(SCc4ccccc4F)ncc3Cl)sc2c1 | -12.3% | –
CC1(C)SC2c3ccccc3C(=O)N2[C@@H]1C(=O)NCc1ccco1 (stereo partly specified) | -15.6% | –
Cc1ccc(NC(=O)CCN2C(=O)c3ccccc3C2=O)cc1C | -6.38% | –
Cc1nn(CC(=O)O)c(=O)c2cc3cc(F)ccc3n12 | -6.18% | –
CCN1C(=O)c2ccccc2S(=O)c2ccc(C(=O)NCc3ccc(F)cc3)cc21 (stereo unspecified) | 1.68% | –
CC(Sc1nnc(COc2ccccc2)n1-c1ccccc1)C(=O)O (stereo unspecified) | -15.1% | –
Cc1cccc(-n2ncc(C(=O)N3CCC(C)CC3)c2C2CCN(C(=O)OC(C)(C)C)CC2)c1 | -5.18% | –
O=C(CNCCC1=CCCCC1)Nc1ccccc1N1CCCCCC1 | – | 56.2 µM (active)
COC(=O)c1ccc(COc2ccc(/C=C/C(=O)c3ccc(OC)c(CSCC(=O)O)c3)cc2OC)cc1 | – | 50.1 µM (active)
O=C(CN1CCOCC1)Nc1ccccc1 | -10.5% | –
COc1cc(C(=O)N2CCN(c3ccc(Nc4ccc(C)cc4)nn3)CC2)cc(OC)c1OC | -20.8% | –
COc1ccccc1C(=O)NC(=O)COC(=O)c1ccco1 | -12.8% | –
c1cnc(N2CCN(c3ccc4ccccc4n3)CC2)nc1 | 9.09% | –
COCCNC(=O)CSc1nc(-c2ccccc2)[nH]c1-c1ccc(C)cc1 | -23.3% | –
Cc1cccc(-n2cnc(C(=O)Nc3cccnc3)c2)n1 | 6.53% | –

Reference: PubChem BioAssay AID504339 (National Center for Advancing Translational Sciences (NCATS), 2011)
